Records with an inconclusive call do not appear. Calls of active or inactive are those of the source. Calls follow the shape of the dose curve; as a rule, active = well fitted inhibition curve with a large enough effect; inconclusive = small, poorly fitted or top-dose-only effect; inactive = no such curve, though single readings can be large or run the other way. Non-standard residues stand in square brackets, D forms with d. Residues, ends and D or L forms follow the SMILES beside them. *: point of attachment. Nva = CCC[C@H](N)C(=O)O; Cbz = O=C(OCc1ccccc1)*
Experiment: BET inhibitor-based combinations targeting novel dependencies in MECOM-rearranged (r) AML: OCI-AML3 cell line (AID 2202232); also: nearly all actives have a fitted effect of over 35% in size
Details: CellTiter-Glo luminescence, 48 h; Potency: OCI-AML3 viability; series mostly up to 46 µM
Source text: Ecotropic viral insertion site 1 (EVI1) is located on chromosome 3q26.2 as part of the MECOM (MDS and EVI1 complex) locus. Under normal hematopoiesis, EVI1 is a regulator of hematopoietic stem cell maintenance and self-renewal and EVI1 levels decrease as the cells differentiate. In approximately 5-10% of de novo acute myeloid leukemia (AML) EVI1 is aberrantly expressed, including Chromosomal inv(3)(q21;q26.2) or t(3;3)(q21;q26.2) alterations (MECOM-r) that account for about 50% of AML with EVI1 overexpression 31. AMLs with high levels of EVI1 have a poor prognosis and an overall survival time averaging between 10-14 months. EVI1 overexpression confers resistance in leukemia cells, highlighting the need to develop new targeted therapies for EVI1 overexpressing AMLs.
Here, we performed an unbiased chemical drug screening by evaluating the single agent activity of a collection of 2,480 oncology-focused, approved and investigational drugs (NCATS Mechanism Interrogation Plates, MIPE v5.0) against a panel of seven AML cell lines. These included four MECOM-r cell-lines (AML-191, AML-194, UCSD-AML1 and HNT-34) and three non-MECOM-r AMLs (MV4-11, OCI-AML3 and SET-2). Exploiting the mechanistic redundancy built in the library, we identified target-level sensitivities in MECOM-r AML cells and relative activity as compared to other AML subtypes.
A collection of 2480 mechanistically annotated dugs (MIPE v5.0) was used to screen four 3q26.2 rearranged AML cell lines and three non-3q26.2 rearranged AML cell lines. This library purposely exploits redundancy by including multiple inhibitors of key onco-targets, while simultaneously encompassing mechanistic diversity, targeting more than 800 distinct mechanisms of action. Briefly, cells were seeded in 5 uL of growth media using a Multidrop Combi dispenser into 1536 well white polystyrene tissue culture treated plates (Corning) at a density of 500cells/well. For each cell-line, for each of the 2480 drugs in MIPE v5.0 library, an 11-point dose curve was generated via a 1536 pin-tool. Plates were incubated for 48 hr at standard incubator conditions, covered by a stainless steel gasketed lid to prevent evaporation. Cell viability was determined by luminescence based, Cell Titer Glo assay (Promega). In detail, 3 uL of Cell Titer Glo were added to each well and plates were incubated at room temperature for 15 min with a stainless-steel lid in place. Luminescence readings were taken using a Viewlux (PerkinElmer) with a 2 s exposure time per plate. Compound dose-response curves were normalized to DMSO and empty well controls on each plate. Quantitative drug activity data from dose-response curves was determined utilizing area Under the Curve (AUC) and Z-transformed AUC (Z-AUC, a mean-centering transformation applied to each individual cell-line screened).
Potency is read from the fitted curve at half-maximal effect.

SMILES | Potency
CC(=O)OC1C(C)OC(Oc2c(-c3ccc(O)cc3)oc3cc(O)cc(O)c3c2=O)C(O)C1OC(C)=O (stereo not given) | inactive
NS(=O)(=O)OC[C@@H]1C[C@@H](n2ccc3c(N[C@H]4CCc5ccccc54)ncnc32)C[C@@H]1O | 372 nM (active)
C[C@]12CC[C@H](O)CC1=CCC1C2CC[C@]2(C)C(n3cnc4ccccc43)=CCC12 (stereo not given in full) | inactive
COC(=O)N1CC2(CC2)C[C@H](C(=O)NO)[C@H]1C(=O)N1CCN(c2ccccc2)CC1 | inactive
NC[C@H]1O[C@H](O[C@@H]2[C@@H](O)[C@@H](O[C@H]3O[C@H](CO)[C@@H](O)[C@H](N)[C@@H]3O)[C@H](N)C[C@@H]2N)[C@H](O)[C@@H](O)[C@H]1O | inactive
N#CNC(=NCCCCCCOc1ccc(Cl)cc1)Nc1ccncc1 | 10.5 nM (active)
COc1ccccc1N1CCN(CCN(C(=O)C2CCCCC2)c2ccccn2)CC1 | inactive
C[C@H](NC(=O)[C@@H](O)c1cc(F)cc(F)c1)C(=O)N[C@@H]1C(=O)N(C)c2ccccc2-c2ccccc21 | inactive
Nc1nc(Cl)nc2c1ncn2[C@@H]1O[C@H](CO)[C@@H](O)[C@@H]1F | 148 nM (active)
Cc1cc(-c2ncc(CC(=O)Nc3ccc(-c4cnccn4)cn3)cc2C)ccn1 | 8330 nM (active)
CCCCc1oc2ccc(NS(C)(=O)=O)cc2c1C(=O)c1ccc(OCCCN(CCCC)CCCC)cc1 | 14800 nM (active)
CCN(CC)CCCCNc1nc2cc(Cl)c(Cl)cc2nc1-c1ccc(-c2cccs2)s1 | 20900 nM (active)
CCc1cc(C(N)=O)ccc1-n1nc(C(C)C)c2c(-n3cnc(-c4cnn(C)c4)c3)ccnc21 | 1860 nM (active)
N#Cc1c(O)c2c(-c3ccc(-c4ccccc4O)cc3)csc2[nH]c1=O | inactive
O=C(CCCCCCC(=O)Nc1cccnc1)NO | 5900 nM (active)
CC[C@@H]1C(=O)N(C)c2cnc(Nc3ccc(C(=O)NC4CCC(N5CCN(CC6CC6)CC5)CC4)cc3OC)nc2N1C(C)C (stereo not given in full) | 59 nM (active)
Cc1ccc(S(=O)(=O)Cc2nc(-c3ccc(C(=O)NCc4cccnc4)cc3)oc2C)cc1 | 11.8 nM (active)
FC(F)(F)c1ccc(/C=C/c2nc(COc3ccc(CCCCn4ccnn4)cc3)co2)cc1 | 372 nM (active)
Oc1ccc([C@@H]2Oc3ccc(O)cc3[C@@H]3CCC[C@@H]32)cc1 | 16600 nM (active)
Nc1ccc(S(N)(=O)=O)cc1 | inactive

SMILES | Potency
CCc1cc(Nc2nccc(-c3c(-c4ccc(OC)c(C(=O)Nc5c(F)cccc5F)c4)nc4ccccn34)n2)c(OC)cc1N1CCC(N2CCN(S(C)(=O)=O)CC2)CC1 | inactive
CCOc1cc(N2CCC(O)CC2)ccc1Nc1ncc2c(n1)N(C)c1ccccc1C(=O)N2C | 3320 nM (active)
C[C@@]1(c2cc(-c3cncnc3)c(F)cc2F)CCSC(N)=N1 | inactive
CC(C(=O)O)c1ccc2c(c1)CC(=O)c1ccccc1S2 (stereo not given) | inactive
COc1ccc(-n2c(C)c([N+](=O)[O-])c3ccc(O)cc32)cc1 | inactive
Nc1nc(N)nc(-c2cc(Cl)ccc2Cl)n1 | inactive
CNC(=O)c1ccccc1Nc1nc(Nc2ccc(N3CCOCC3)cc2OC)ncc1Cl | 833 nM (active)
O=C(NOCC1CC1)c1ccc(F)c(F)c1Nc1ccc(I)cc1Cl | 296 nM (active)
CCCc1nc(C(C)(C)O)c(C(=O)O)n1Cc1ccc(-c2ccccc2-c2nn[nH]n2)cc1 | inactive
Nc1ccccc1NC(=O)c1ccc(CNC(=O)OCc2cccnc2)cc1 | 2350 nM (active)
O=C(O)C1=CC(O)C(O)[C@H](O)C1 (stereo not given in full) | inactive
O=C(Nc1ccc(F)c(C(F)(F)F)c1)Nc1nnc(-c2ccncc2)s1 | inactive
CC1(CN2CCC(n3c(=O)[nH]c4ccccc43)CC2)OCc2ccccc2-n2cccc21 (stereo not given) | 16600 nM (active)
COc1nc(C)cnc1NS(=O)(=O)c1cccnc1-c1ccc(-c2nnco2)cc1 | inactive
Nc1ccn([C@@H]2O[C@H](CO)[C@@H](O)C2(F)F)c(=O)n1 | 10.5 nM (active)
NC(=O)C1CCCc2c1[nH]c1ccc(Cl)cc21 (stereo not given) | inactive
CCC[C@H](N[C@H]1CCc2cc(F)cc(F)c2C1)C(=O)Nc1cn(C(C)(C)CNCC(C)(C)C)cn1 | 11800 nM (active)
O=C(Cc1ccc(-c2ccc(OCCN3CCOCC3)cc2)cn1)NCc1ccccc1 | 105 nM (active)
NC(=O)[C@@H](CCC(F)(F)F)N(Cc1ccc(-c2ncon2)cc1F)S(=O)(=O)c1ccc(Cl)cc1 | inactive
CCC[C@@H](C=O)NC(=O)[C@H](CC(C)C)NC(=O)[C@H](CC(C)C)NC(=O)OCc1ccccc1 (Cbz-Leu-Leu-[Nva]-aldehyde) | 2350 nM (active)

— PubChem BioAssay (NCATS)
